# Test results published in the supplement of paper PMC11732987, “Enantioselective OTUD7B fragment discovery through chemoproteomics screening and high-throughput optimisation” (Communications Chemistry, 2025).
# Values without a mark were called inactive.
# What was measured:
# Assay in all cases: log2 ratio of Biotin-Ahx-Ub-VS probe labelling (fragment/DMSO); higher = less target engagement (more negative = stronger competition), active = hit call of the paper (q ≤ 0.05, log2 ratio ≤ -1)
# Settings in all cases: compound concentration: 200 uM; treatment time: 3 h
# [1] = biological target: T1, OTUD6B (UniProt Q8N6M0)
# T1 sequence (whole entry): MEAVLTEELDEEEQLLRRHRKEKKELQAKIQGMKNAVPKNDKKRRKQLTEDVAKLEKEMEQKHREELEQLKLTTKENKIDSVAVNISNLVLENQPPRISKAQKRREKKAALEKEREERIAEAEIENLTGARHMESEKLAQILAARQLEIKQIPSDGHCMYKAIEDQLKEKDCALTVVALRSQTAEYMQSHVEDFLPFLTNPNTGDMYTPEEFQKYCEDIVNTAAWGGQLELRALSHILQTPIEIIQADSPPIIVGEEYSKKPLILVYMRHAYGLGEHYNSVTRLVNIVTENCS
# How it was run: (§1)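 Fragment (200 µM) or vehicle was incubated for 3 h with triplicate HEK293T lysate samples of 495 µg, which were then treated with Biotin-Ahx-Ub-VS at 0.5 µM final for 1 h. Labelled DUBs were enriched on NeutrAvidin, digested with LysC and trypsin, and analysed by diaPASEF LC-MS/MS. Values are average log2 fragment/vehicle ratios from an unpaired t-test on global-median-normalised Spectronaut label-free quantities, using proteins with ≥2 unique peptides.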
# [2] = biological target: T2, OTUD7B (UniProt Q6GQQ9)
# T2 sequence (whole entry): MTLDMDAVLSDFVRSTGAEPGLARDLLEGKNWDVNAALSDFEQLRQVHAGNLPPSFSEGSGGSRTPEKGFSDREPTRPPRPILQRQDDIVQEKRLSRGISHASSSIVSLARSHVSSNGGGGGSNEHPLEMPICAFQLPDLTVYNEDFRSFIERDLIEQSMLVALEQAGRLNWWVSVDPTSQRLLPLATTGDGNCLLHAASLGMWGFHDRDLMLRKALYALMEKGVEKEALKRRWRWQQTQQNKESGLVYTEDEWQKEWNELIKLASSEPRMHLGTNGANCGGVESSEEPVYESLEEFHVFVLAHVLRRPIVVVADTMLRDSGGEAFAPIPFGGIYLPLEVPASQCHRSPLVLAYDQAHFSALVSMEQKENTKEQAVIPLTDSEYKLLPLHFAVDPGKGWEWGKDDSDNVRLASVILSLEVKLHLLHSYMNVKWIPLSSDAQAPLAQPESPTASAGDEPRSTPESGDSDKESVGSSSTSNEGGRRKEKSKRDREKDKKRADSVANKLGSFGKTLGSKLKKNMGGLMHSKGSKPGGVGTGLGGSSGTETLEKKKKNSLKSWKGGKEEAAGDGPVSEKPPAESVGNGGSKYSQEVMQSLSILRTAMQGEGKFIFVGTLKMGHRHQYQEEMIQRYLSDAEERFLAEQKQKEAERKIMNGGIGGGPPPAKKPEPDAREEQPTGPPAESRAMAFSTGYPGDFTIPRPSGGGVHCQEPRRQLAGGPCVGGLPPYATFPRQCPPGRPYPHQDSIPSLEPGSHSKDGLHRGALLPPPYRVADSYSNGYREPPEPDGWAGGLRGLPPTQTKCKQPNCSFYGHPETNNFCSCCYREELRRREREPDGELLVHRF
# How it was run: as §1
# [3] = biological target: PRPF8 (UniProt Q6P2Q9)
# How it was run: as §1
# [4] = biological target: T3, PSMD7 (UniProt P51665)
# T3 sequence (whole entry): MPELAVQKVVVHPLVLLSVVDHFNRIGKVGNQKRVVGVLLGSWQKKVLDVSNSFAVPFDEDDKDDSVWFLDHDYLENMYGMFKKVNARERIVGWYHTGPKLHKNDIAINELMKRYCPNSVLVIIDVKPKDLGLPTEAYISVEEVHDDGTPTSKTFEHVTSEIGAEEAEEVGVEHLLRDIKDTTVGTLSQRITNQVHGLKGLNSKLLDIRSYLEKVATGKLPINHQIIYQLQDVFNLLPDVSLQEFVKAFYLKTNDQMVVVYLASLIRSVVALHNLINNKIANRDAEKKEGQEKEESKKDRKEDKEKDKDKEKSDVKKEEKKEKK
# How it was run: as §1
# [5] = biological target: UCHL1 (UniProt P09936)
# Chain of UCHL1 (P09936 whole entry, looked up): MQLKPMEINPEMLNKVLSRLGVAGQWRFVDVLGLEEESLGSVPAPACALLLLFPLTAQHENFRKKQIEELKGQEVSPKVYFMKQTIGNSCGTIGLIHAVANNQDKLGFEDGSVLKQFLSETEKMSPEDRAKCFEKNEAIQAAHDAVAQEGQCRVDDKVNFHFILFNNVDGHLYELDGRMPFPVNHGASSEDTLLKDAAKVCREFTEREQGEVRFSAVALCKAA
# How it was run: as §1
# [6] = biological target: T4, UCHL3 (UniProt P15374)
# T4 sequence (whole entry): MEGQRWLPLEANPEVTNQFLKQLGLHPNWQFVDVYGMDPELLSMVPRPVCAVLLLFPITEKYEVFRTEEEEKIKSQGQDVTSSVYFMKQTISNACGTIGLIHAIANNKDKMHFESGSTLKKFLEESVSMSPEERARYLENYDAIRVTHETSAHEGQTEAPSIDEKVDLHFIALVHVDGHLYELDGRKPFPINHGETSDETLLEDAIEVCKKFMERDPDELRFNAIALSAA
# How it was run: as §1
# [7] = biological target: T5, UCHL5 (UniProt Q9Y5K5)
# T5 sequence (whole entry): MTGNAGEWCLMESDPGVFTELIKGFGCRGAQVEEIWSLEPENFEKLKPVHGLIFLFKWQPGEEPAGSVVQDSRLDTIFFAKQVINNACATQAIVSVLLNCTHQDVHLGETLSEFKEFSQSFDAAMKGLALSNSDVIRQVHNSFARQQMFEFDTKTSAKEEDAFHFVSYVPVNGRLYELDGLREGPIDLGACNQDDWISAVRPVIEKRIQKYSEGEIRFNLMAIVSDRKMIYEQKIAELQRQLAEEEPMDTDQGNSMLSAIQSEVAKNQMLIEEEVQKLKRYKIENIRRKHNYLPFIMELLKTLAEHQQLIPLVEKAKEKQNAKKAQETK
# How it was run: as §1
# [8] = biological target: USP10 (UniProt Q14694)
# Chain of USP10 (Q14694 whole entry): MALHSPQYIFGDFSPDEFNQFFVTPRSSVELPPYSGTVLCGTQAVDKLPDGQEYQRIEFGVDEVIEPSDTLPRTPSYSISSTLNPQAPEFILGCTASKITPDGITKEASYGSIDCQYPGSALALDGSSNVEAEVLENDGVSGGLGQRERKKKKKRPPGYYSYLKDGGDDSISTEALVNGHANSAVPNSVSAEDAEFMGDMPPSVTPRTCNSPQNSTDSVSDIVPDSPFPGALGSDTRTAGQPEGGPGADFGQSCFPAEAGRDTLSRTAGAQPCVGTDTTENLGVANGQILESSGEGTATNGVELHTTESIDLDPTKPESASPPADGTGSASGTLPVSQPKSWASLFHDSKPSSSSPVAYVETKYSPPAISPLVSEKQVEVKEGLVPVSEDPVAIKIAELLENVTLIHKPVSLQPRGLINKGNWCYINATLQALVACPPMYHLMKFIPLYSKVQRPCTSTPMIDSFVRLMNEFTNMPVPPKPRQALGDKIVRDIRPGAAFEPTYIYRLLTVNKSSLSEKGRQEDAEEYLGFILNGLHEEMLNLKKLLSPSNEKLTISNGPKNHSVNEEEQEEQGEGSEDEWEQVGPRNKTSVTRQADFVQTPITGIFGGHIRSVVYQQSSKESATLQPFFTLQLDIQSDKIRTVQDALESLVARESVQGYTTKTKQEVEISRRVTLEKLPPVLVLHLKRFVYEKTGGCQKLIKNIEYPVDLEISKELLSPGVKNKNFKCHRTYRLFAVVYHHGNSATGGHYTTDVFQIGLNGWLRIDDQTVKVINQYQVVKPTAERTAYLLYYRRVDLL
# How it was run: as §1
# [9] = biological target: T6, USP15 (UniProt Q9Y4E8)
# T6 sequence (whole entry): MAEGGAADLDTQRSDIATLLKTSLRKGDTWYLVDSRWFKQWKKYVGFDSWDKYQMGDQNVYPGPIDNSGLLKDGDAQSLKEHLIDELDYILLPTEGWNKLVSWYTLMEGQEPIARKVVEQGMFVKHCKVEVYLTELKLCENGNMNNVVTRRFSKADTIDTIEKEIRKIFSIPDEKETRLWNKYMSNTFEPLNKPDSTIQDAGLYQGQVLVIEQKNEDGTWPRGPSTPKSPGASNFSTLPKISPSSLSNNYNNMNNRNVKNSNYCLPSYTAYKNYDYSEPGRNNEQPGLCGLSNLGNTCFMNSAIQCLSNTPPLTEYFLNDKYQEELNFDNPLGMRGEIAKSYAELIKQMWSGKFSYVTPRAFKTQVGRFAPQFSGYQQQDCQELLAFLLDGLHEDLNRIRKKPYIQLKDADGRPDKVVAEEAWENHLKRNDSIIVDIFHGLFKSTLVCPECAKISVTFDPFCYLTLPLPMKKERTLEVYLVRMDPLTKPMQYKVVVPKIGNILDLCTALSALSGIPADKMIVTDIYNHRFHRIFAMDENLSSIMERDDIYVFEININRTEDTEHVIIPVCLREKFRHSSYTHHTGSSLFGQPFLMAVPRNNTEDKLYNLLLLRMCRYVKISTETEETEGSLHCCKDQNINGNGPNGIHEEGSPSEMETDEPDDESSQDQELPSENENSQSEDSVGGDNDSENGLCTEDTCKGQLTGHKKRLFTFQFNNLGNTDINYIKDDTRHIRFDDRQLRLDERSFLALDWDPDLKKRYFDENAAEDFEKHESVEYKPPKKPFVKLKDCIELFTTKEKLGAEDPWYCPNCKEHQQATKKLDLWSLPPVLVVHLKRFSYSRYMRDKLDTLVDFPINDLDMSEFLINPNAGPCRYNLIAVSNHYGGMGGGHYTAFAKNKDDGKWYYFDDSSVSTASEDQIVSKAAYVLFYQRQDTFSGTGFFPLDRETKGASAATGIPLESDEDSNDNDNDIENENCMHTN
# How it was run: as §1
# [10] = biological target: USP16 (UniProt Q9Y5T5)
# Chain of USP16 (Q9Y5T5 whole entry, looked up): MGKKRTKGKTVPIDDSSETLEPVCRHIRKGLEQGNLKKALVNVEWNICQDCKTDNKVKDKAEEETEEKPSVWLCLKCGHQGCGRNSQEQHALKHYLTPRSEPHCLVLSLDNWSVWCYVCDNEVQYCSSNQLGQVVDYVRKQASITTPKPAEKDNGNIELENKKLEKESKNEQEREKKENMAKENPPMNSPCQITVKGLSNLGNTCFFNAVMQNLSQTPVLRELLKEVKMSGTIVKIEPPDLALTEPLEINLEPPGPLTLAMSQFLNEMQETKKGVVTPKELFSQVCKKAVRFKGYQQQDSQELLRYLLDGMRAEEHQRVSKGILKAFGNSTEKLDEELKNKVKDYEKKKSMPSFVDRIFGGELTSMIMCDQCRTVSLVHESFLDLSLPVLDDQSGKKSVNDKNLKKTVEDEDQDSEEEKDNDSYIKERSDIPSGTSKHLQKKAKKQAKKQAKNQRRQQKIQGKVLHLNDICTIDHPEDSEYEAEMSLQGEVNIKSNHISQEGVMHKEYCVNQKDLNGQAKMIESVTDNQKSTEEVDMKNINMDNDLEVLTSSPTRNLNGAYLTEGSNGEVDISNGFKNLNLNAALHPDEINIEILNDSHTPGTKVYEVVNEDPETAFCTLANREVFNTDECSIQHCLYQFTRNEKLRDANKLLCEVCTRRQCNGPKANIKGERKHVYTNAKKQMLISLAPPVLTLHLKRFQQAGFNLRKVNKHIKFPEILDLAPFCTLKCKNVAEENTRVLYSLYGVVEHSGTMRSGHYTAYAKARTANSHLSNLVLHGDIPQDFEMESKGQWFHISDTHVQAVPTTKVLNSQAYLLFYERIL
# How it was run: as §1
smiles,measurement,setting,value
Cc1ccc(N2CCC(NC(=O)CCl)C2=O)cc1 (stereo not given),log2 ratio of Biotin-Ahx-Ub-VS probe labelling,[1],0.0252
same,log2 ratio of Biotin-Ahx-Ub-VS probe labelling,[2],-0.741
same,log2 ratio of Biotin-Ahx-Ub-VS probe labelling,[3],-0.0776
same,log2 ratio of Biotin-Ahx-Ub-VS probe labelling,[4],0.0257
same,log2 ratio of Biotin-Ahx-Ub-VS probe labelling,[5],-1.67 (active)
same,log2 ratio of Biotin-Ahx-Ub-VS probe labelling,[6],0.299
same,log2 ratio of Biotin-Ahx-Ub-VS probe labelling,[7],-0.0673
same,log2 ratio of Biotin-Ahx-Ub-VS probe labelling,[8],-0.174
same,log2 ratio of Biotin-Ahx-Ub-VS probe labelling,[9],0.106
same,log2 ratio of Biotin-Ahx-Ub-VS probe labelling,[10],-0.702
